± gives the standard deviation.
system: MILI (PIWIL2) piRISC loaded with piRNA #1 (26 nt); assay: pre-steady-state target cleavage rate (min^-1); guide: piRNA #1 5'p-UGAGGUAGUAGGUUGUAUAGUAUCCA; MIWI and MILI are mouse PIWI proteins and EfPiwi is from a freshwater sponge; tags in brackets are library labels; higher = faster piRNA-guided slicing of the target; conditions: auxiliary factor: 500 nM mouse GTSF1
Outline: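 The pre-steady-state cleavage rate came from a burst-and-steady-state fit to pooled data from three Cleave-'n-Seq trials, in which uncleaved targets were sequenced and normalised to depth and to weakly complementary targets. Each reaction held 0.1 nM transcribed, DNA-blocked target RNA library and 1 nM active affinity-purified piRISC carrying one synthetic guide, with or without 500 nM GTSF1 partner protein, in HEPES–potassium acetate buffer at 33 °C for 0–8 or 0–960 min. k3 was capped at 0.0001 min^-1.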

Sequence | pre-steady-state target cleavage rate
GGAGACCUAACUAACAACCUACUACCUCA | 0.0182 ± 0.0067
GGAGACCUAUCUAUACAACCUACGACCUCA | 0.0973 ± 0.013
GGAGACCAUACUAUACAAGCUUCUACCUCA | 0.036 ± 0.007
GGAGACCUAUCAAUACAACGUACUACCUCA | 0.00874 ± 0.0028
GGAGACCUAUGAUAUCAACCUAGUACCUGA | < 0.0001
GGAGACCUUACUAUACAACCUACUUACCUCA | 0.158 ± 0.013
GGAGACCUAUGAAUACAACCUACUGACCUCA | 0.00755 ± 0.0029
GGAGACCUAUGAUAACCAACCUACUACCUCA | 0.00371 ± 0.0025
GGAGACCUAACUAUACAACCUAACUACCUCA | 0.00748 ± 0.0037
GGAGACCUAUCUAAACAACCUACAACCUCA | 0.0563 ± 0.0063
GGAGACCUUACUAGACAACCUACUACCUCA | 0.155 ± 0.015
GGAGAGGAUAGUAAACAACCUACUACCUCA | 0.0497 ± 0.011
GGAGACCUAUCUAUACAACCUUCUACCACA | 0.00592 ± 0.0023
GGAGACCUAACUUUUCAACCUACUACCUCA | 0.0456 ± 0.014
GGAGACCUAUCUAUACAAGCAACUACCUCA | 0.00953 ± 0.0029
GGAGACCUAACUAUACUAGCUACUACCUCA | 0.12 ± 0.015

From the supplement of paper PMC10338343
